Where a structure was tested more than once in an assay, its records may differ in their call. Activity calls are given as the source filed them. Rule for the calls: active = hit-call score of the fitted dose curve at least 0.9, where 1 is the maximum; inactive = score below 0.9.
test: ATG_GATA_CIS: Attagene CIS-FACTORIAL HepG2 Assay for human GATA Binding Protein (AID 2282944); settings: HepG2 GATA cis-element reporter, Attagene multiplex mRNA; actives raise or lower the signal
Protocol: ATG_CIS is a cell-based, multiplexed-readout assay that uses HepG2, a human liver cell line, with measurements taken at 24 hours after chemical dosing in a 24-well plate.ATG_GATA_CIS is one of 52 assay component(s) measured or calculated from the ATG_CIS assay. It is designed to make measurements of mRNA induction, a form of inducible reporter, as detected with fluorescence intensity signals by Reverse transcription polymerase chain reaction (RT-PCR) and Capillary electrophoresis technology.Data from the assay component ATG_GATA_CIS was analyzed into 1 assay endpoint. This assay endpoint, ATG_GATA_CIS, was analyzed with bidirectional fitting relative to DMSO as the negative control and baseline of activity. Using a type of inducible reporter, measures of mRNA for gain or loss-of-signal activity can be used to understand the reporter gene at the transcription factor-level as they relate to the gene GATA1. Furthermore, this assay endpoint can be referred to as a primary readout, because this assay has produced multiple assay endpoints where this one serves a reporter gene function. To generalize the intended target to other relatable targets, this assay endpoint is annotated to the dna binding intended target family, where the subfamily is GATA proteins.
Human liver HepG2 cells are transiently transfected with multiple reporter transcription units (MRTUs) in 6-well plates using FuGene 6 reagent (Roche; 3 ml FuGene/1 mg DNA). The MRTU constructs are regulated by a cis-regulating element (promoter). […] A major difference between the CIS and TRANS system is that in CIS activities of endogenous TFs are measured, whereas the TRANS assay evaluates changes in activities of exogenous, chimeric NR-Gal4 proteins. […] At the end of 24 hour incubation, total RNA was isolated using TriZol reagent (Invitrogen). The isolated RNA is then reverse-transcribed using oligo(dT) primer and Mo-MLV reverse transcriptase (Invitrogen) with DNAse I (Ambion) treatment for 30 min. The one-tenth of the produced cDNA was amplified by PCR using Taq DNA polymerase (Invitrogen) and two reporter sequence-specific primers. The PCR products were fluorescently labeled by primer extension with 6-arboxyfluorescein (6-FAM) 5'-labeled reporter sequence-specific primer (2 min at 95 C, 20 s at 68 C and 10 min at 72 C) and these products were digested with 5U of HpaI (New England Biolabs) for 2h at 37 C. The fragments were purified using Qiaquick PCR columns (Qiagen), analyzed on an ABI 3130xL genetic analyzer (Applied Biosystems) with peak positions identified by using a set of X-rhodamine (ROX)-labeled MapMarker1000 molecular weight standards (BioVentures). The raw capillary electrophoresis data was processed using Attagraph software (Attagene).

**Q.** With `COc1cc(C(=O)NC2CCN(C)CC2)ccc1Nc1ncc2c(n1)N(C1CCCC1)CC(F)(F)C(=O)N2C` as the molecule, how does the outcome read?
**A.** inactive

**Q.** With `CC(O)CC(C)(C)O` (stereo not given) as the molecule, how does the outcome read?
**A.** inactive

**Q.** For `CC[C@@H]1C[C@H](N(Cc2cc(C(F)(F)F)cc(C(F)(F)F)c2)C(C)=O)c2cc(C(F)(F)F)ccc2N1C(=O)OC(C)C`, which outcome is on record?
**A.** inactive

**Q.** With `OCCO` as the molecule, how does the outcome read?
**A.** inactive

**Q.** For `O=C=NCCCCCCN=C=O`, which outcome is on record?
**A.** inactive

**Q.** With `CCCCCCCCCC(=O)O` as the molecule, how does the outcome read?
**A.** inactive

**Q.** With `NCc1cccc(C2CCN(C(=O)c3ccc(C#Cc4ccccc4F)o3)CC2)c1` as the molecule, how does the outcome read?
**A.** inactive

**Q.** With `Clc1cc(Cl)c2c(c1)N=C1CCCCCN1C2` as the molecule, how does the outcome read?
**A.** inactive

**Q.** Which outcome does the source give for `Cc1ccc2oc(CN(Cc3ccccc3)C(=O)Nc3c(F)cc(F)cc3F)c(-c3ccc(Cl)cc3)c2c1` here?
**A.** inactive

**Q.** With `O=C1c2ccccc2C(=O)N1CCc1noc(-c2ccc(CN3CCCCCC3)s2)n1` as the molecule, how does the outcome read?
**A.** inactive

**Q.** For `c1ccc2n[nH]nc2c1`, which outcome is on record?
**A.** inactive

**Q.** For `Cc1cc2c(cc1C(F)(F)F)N(C(=O)Nc1ccc(Oc3cccnc3C)nc1)CC2`, which outcome is on record?
**A.** inactive

**Q.** Which outcome does the source give for `CC(=O)N1CCN(c2ccc(OC[C@H]3CO[C@](Cn4ccnc4)(c4ccc(Cl)cc4Cl)O3)cc2)CC1` here?
**A.** inactive

**Q.** For `CC/C(=C(/CC)c1ccc(O)cc1)c1ccc(O)cc1`, which outcome is on record?
**A.** inactive

**Q.** Which outcome does the source give for `Cc1cccc2ccccc12` here?
**A.** inactive

**Q.** Which outcome does the source give for `CCCCCCCCCCCC[N+](C)(C)C` here?
**A.** inactive

**Q.** For `CCCCCc1ccc(N)cc1`, which outcome is on record?
**A.** inactive

**Q.** With `Cc1oc2c(NC(=O)c3c(Cl)cccc3Cl)cccc2c1C(C)(C)O` as the molecule, how does the outcome read?
**A.** inactive

**Q.** For `CCCCCCCC[Si](OCC)(OCC)OCC`, which outcome is on record?
**A.** inactive

**Q.** For `CN(C)c1ccc(C(=C2C=CC(=[N+](C)C)C=C2)c2ccc(N(C)C)cc2)cc1`, which outcome is on record?
**A.** inactive

**Q.** For `CCCCOC(=O)CC(CC(=O)OCCCC)(OC(C)=O)C(=O)OCCCC`, which outcome is on record?
**A.** inactive

**Q.** With `CCN(Cc1cccnc1)C(=O)c1cccc(Cl)c1[C@]1(C)C(=O)N(Cc2ccc(OC)cc2OC)c2ccc(Cl)cc21` as the molecule, how does the outcome read?
**A.** inactive

**Q.** With `O=C(O)c1ccccc1C(=O)OCc1ccccc1` as the molecule, how does the outcome read?
**A.** inactive

**Q.** With `CC(C)(c1cc(Br)c(O)c(Br)c1)c1cc(Br)c(O)c(Br)c1` as the molecule, how does the outcome read?
**A.** inactive

**Q.** What about the AC50 of the same molecule?
**A.** 58.1 µM (active)

**Q.** For `O=CCCCC=O`, which outcome is on record?
**A.** inactive

**Q.** For `C[C@]12CC[C@@H]3c4ccc(O)cc4CC[C@H]3[C@@H]1CC[C@H]2O`, which outcome is on record?
**A.** inactive

**Q.** Which outcome does the source give for `NC(=O)c1nc(-c2cccc(-c3cc(F)ccc3OCC(F)(F)C(F)(F)F)c2)n[nH]1` here?
**A.** inactive

**Q.** With `CN1C(=O)CC[C@H]1c1cccnc1` as the molecule, how does the outcome read?
**A.** inactive

**Q.** For `O=c1ccc2ccccc2o1`, which outcome is on record?
**A.** inactive

**Q.** For `O=C1O[C@H]([C@@H](O)CO)C(O)=C1O`, which outcome is on record?
**A.** inactive

**Q.** Which outcome does the source give for `CCCCCCCCCCCO` here?
**A.** inactive

**Q.** Which outcome does the source give for `CCCCCCCCOC(=O)c1cc(O)c(O)c(O)c1` here?
**A.** inactive

**Q.** For `Cc1occc1C(=O)Nc1ccc(C(=O)N2CCC(F)(F)/C(=C\C(=O)N3CCC(N4CCCCC4)CC3)c3ccccc32)cc1`, which AC50 is on record?
**A.** 46.7 µM (active)

**Q.** With `Oc1ccc2ccccc2c1` as the molecule, how does the outcome read?
**A.** inactive

**Q.** For `O=C1CCC(C2CCCCC2)CC1`, which AC50 is on record?
**A.** 187 µM (active)

**Q.** And the outcome?
**A.** inactive

**Q.** For `CCN(Cc1cccc(S(=O)(=O)O)c1)c1ccc(C(=C2C=CC(=[N+](CC)Cc3cccc(S(=O)(=O)O)c3)C=C2)c2ccccc2S(=O)(=O)[O-])cc1`, which outcome is on record?
**A.** inactive

**Q.** Which outcome does the source give for `CC1(C)NC(=O)N(c2ccc([N+](=O)[O-])c(C(F)(F)F)c2)C1=O` here?
**A.** inactive

**Q.** For `CN1C(=O)N(c2ccccc2Br)Cc2cnc(Nc3ccc4c(c3)OCC(CO)O4)nc21` (stereo not given), which outcome is on record?
**A.** inactive

Reference: PubChem BioAssay (EPA / NIEHS)
